# Assay outcomes from PubChem.
# Rab9 prom act = activates the Rab9 promoter; AID 485297; 320,000 tested, 2.8% active; Huh7 Rab9 promoter-luciferase reporter, luminescence, 24 h; Potency, µM (series often up to 9.22 µM), hits mostly activators; also: nearly all actives have a fitted effect of over 60% in size
#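 Using Huh7 cells stably transfected with Rab9 promoter–luciferase, compounds were incubated 24 h at 37 °C, 5% CO2; luciferase luminescence was read 10 min after reagent addition.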
# NPC1 promoter act = activates the NPC1 promoter; Huh7 NPC1 promoter luciferase reporter, 24 h; Potency, µM (titrated, usually from 9.22 µM), actives largely listed as activators; 320,000 tested, 2.4% active; also: nearly all actives have a fitted effect of over 60% in size
#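 Luciferase expression driven by the NPC1 promoter was measured in stably transfected Huh7 cells after a 24 h compound incubation, using a luciferase reagent and a luminescence read.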
# FLuc modulator = inhibits or activates purified firefly luciferase, miR-21 counter-screen | P08659 | 360,000 tested, 6.9% active | Potency, µM (highest dose often 57.5 µM), actives largely listed as inhibitors | purified FLuc, Km substrates, luminescence inhibition; also: nearly all actives have a fitted effect of over 55% in size
# Target sequence (P08659 whole entry, looked up): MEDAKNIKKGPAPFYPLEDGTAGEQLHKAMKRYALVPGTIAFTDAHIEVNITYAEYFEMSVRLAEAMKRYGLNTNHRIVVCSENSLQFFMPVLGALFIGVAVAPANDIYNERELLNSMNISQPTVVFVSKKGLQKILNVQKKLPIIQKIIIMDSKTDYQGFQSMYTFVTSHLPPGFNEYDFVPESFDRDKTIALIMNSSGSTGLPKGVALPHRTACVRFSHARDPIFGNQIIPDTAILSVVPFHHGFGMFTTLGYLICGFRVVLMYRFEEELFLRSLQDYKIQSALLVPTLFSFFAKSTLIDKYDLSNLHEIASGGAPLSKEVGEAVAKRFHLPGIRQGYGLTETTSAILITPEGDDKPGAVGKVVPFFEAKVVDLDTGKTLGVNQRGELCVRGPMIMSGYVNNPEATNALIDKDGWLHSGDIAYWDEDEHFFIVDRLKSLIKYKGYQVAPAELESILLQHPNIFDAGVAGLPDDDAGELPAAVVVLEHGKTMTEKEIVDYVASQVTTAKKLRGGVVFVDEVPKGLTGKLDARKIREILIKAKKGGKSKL
#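 Purified P. pyralis luciferase (10nM final) with 10uM D-luciferin and 10uM ATP (Km levels) in 50mM Tris acetate pH 7.5, 10mM Mg acetate, 0.01% Tween-20, 0.05% BSA; qHTS 6-point titration, ~60 µM downward; luminescence read.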
# ELG1 genotoxic = genotoxicity induction in ELG1-luciferase HEK293T cells; 330,000 tested, 1.3% active; HEK293T ELG1-luciferase reporter, luminescence, 16 h; Potency, µM (doses to about 46 µM), usual class: activators; also: nearly all actives have a fitted effect of over 60% in size
#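 HEK293T cells expressing luciferase-tagged ELG1 were treated with compound or DMSO for 16 hr at 37°C. Luciferase activity was then read after 30 min with ONE-Glo at room temperature; rising signal flags genetic stress.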
# SMN2 splice up = SMN2 splice variant enhancement; HEK293 SMN2-luciferase splicing reporter, luminescence, 30-36 h; 210,000 tested, 2.8% active; Potency, µM (doses to about 46.1 µM), usual class: activators; AID 1458; also: nearly all actives have a fitted effect of over 55% in size
#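 HEK293 cells carry an SMN2 […]–luciferase reporter in which exon 7 inclusion puts luciferase in frame. Cells were plated 10-12 h before compound addition, then incubated 30-36 h at 37C. ONE-Glo luminescence was read; sodium butyrate at 4.5 mM final served as control.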
# Hits are given with their value; – = inactive; ? = inconclusive; · = not tested or not shown; [ ] = dose if it differs, or a comment. A selection: hits, their analogues and other compounds. The true share with any hit is near 7.4%. Calls follow the shape of the dose curve; as a rule, active = well fitted curve in the direction sought with a large enough effect; inconclusive = small, poorly fitted or top-dose-only effect, or another doubt; inactive = no such curve, though single readings can be large; an effect the other way counts as inactive or inconclusive.
SMILES,Rab9 prom act,NPC1 promoter act,FLuc modulator,ELG1 genotoxic,SMN2 splice up
CCCCN1Cc2c(nc3cc(-c4ccco4)[nH]n3c2=O)C1=O,–,–,17µM,–,·
CC(=O)c1ccc(NC(=O)c2cccc(NC(=O)c3ccccc3)c2)cc1,–,–,?,–,·
COc1ccc(-c2nc(NC(=O)CSc3nnc4ccccn34)ns2)cc1,–,–,12µM,–,–
Cc1ccn2c(Nc3ccc4c(c3)OCO4)c(-c3ccc(C)o3)nc2c1,·,·,24µM,·,–
CC(C)c1c(C(=O)N/N=C/c2ccncc2)nnn1-c1nonc1N,–,–,?,–,·
COc1ccc(C(=O)C(OC(=O)c2ccccc2)c2ccccc2)cc1 (configuration not stated),?,?,?,?,–
CC1CCCN(c2ccc([N+](=O)[O-])cc2C(=O)c2ccccc2)C1 (configuration not stated),–,–,–,–,–
COc1cccc(/C=N/NC(=S)Nc2cccc(C(=O)O)c2)c1,3.2µM,2µM,1.7µM,–,14µM
CN(C)c1ccc(CNC(=O)c2ccc(Cn3c(SCc4ccccc4)nc4cccnc43)cc2)cc1,·,·,2.7µM,·,–
CC(C)(C)SCCNC(=O)COc1ccccc1,–,–,–,–,–
COc1ccc(Cl)c2sc(NC(=O)C3=COCCO3)nc12,–,–,?,?,·
Cc1ccc(-c2cc(C(=O)N/N=C/C=C/c3ccccc3)n[nH]2)s1,–,–,9.53µM,–,–
Cc1ccc(C)c(S(=O)(=O)N2CCN(C(=O)Cn3c(=O)cnc4ccccc43)CC2)c1,–,–,–,–,·
COc1ccc(OC)c(NC(=O)c2cn(CC(C)C)c(=O)c3cc(OC)c(OC)cc23)c1,·,·,–,·,–
CC(=O)c1cccc(Nc2nn(-c3ccc(OC(F)(F)F)cc3)nc2C(C)=O)c1,·,·,6µM,·,–
COc1cc(OC)cc(C(=O)OCC(=O)Nc2ccc3[nH]c(=O)[nH]c3c2)c1,–,–,–,–,·
CC(=O)c1c(C)[nH]c(C(=O)Nc2nc(-c3ccccc3)c(C)s2)c1C,?,?,3µM,–,·
Cc1cc(-c2ccccc2)nc(N(C)N)c1S(C)(=O)=O,–,–,–,–,–
CC(C)(C)c1ccc(C(=O)NC(CC(=O)O)c2ccc(OC3CCCC3)cc2)cc1 (configuration not stated),–,–,19µM,–,·
O=C(CCc1ccccc1)NC(=S)Nc1cccc(C(=O)O)c1,3.2µM,1.4µM,4.8µM,?,·
c1ccc2sc(NCC3CCCO3)nc2c1 (configuration not stated),1.4µM,2.2µM,21µM,?,10µM
COc1ccc(NC(=O)n2ncc3cc(Cl)ccc32)cc1OC,3.5µM,?,?,?,·
Cc1nc2cc3nc(C)sc3cc2s1,4µM,?,12µM,?,?
O=C(OCC(=O)N1CCOCC1)c1ccc2ccccc2c1O,4µM,3.2µM,17µM,?,·
CSc1n[nH]c(NCc2ccc(C)cc2)n1,?,–,23.9µM,?,15.8µM
SMILES,Rab9 prom act,NPC1 promoter act,FLuc modulator,ELG1 genotoxic,SMN2 splice up
O=c1oc(/C=C/c2ccco2)nc2sc3c(c12)CCC3,–,–,0.95µM,–,–
CCOC(=O)c1sc(-c2ccc(OC)cc2)cc1N,1.3µM,2.2µM,?,?,·
Cc1cccc(NC(=O)C2CCC(CNS(=O)(=O)c3ccc4c(c3)CCCC(=O)N4)CC2)c1C (configuration not stated),·,·,–,·,·
Cc1ccccc1NC(=O)Cn1nnc(-c2ccc(N3CCOCC3)cc2)n1,–,–,?,–,–
CC(=O)/C=C(\C)N=Nc1c(O)[nH]c2ccccc12,–,–,13µM,–,·
Cc1nc(NC(=O)/C=C/c2ccccc2)sc1C(=O)Nc1ccccc1Cl,–,–,12µM,–,–
COc1ccc(C(=O)CN2C(=O)c3ccccc3C2=O)cc1,–,?,16.9µM,–,·
C/C(=N\Nc1ccc(C(=O)O)cc1)c1ccc2c(c1)Nc1ccccc1S2,?,?,2.13µM,–,·
COc1ccc(/C=N/n2c(SC)nnc2-c2ccccc2)c(OC)c1OC,–,–,–,–,14.1µM
COc1cc(/C=N/NC(=S)N/N=C/c2cc(OC)c(OC)c(OC)c2)cc(OC)c1OC,–,–,0.21µM,?,4.5µM
CCOc1ccc(C(=O)Nc2cccc(-c3nc4ccccc4[nH]3)c2C)cc1[N+](=O)[O-],–,–,9.5µM,–,–
CCCCNC(=O)C(c1ccc(OCC(=O)OC)c(C(=O)OC)c1)N(CCc1ccccn1)C(=O)CCCCCN1C(=O)NC(c2ccc(-c3ccccc3)cc2)C(C(=O)OCc2ccccc2)=C1C (configuration not stated),·,·,·,·,–
COc1ccc(NC(=O)NCCC2=CCCCC2)cc1,2.82µM,3.98µM,?,?,12.6µM
CCS(=O)(=O)c1ccc(-c2csc(-c3ccccc3)n2)c(Cl)c1Cl,–,–,23.9µM,20.6µM,–
CSc1ccc(CCNC(=O)c2cnc3c(C)cccn3c2=O)cc1,·,·,–,·,·
CN(C)C(=O)CCCc1nc(-c2ccc(Cl)cc2)no1,3.2µM,?,?,15µM,–
COc1ccc(S(=O)(=O)CCC(=O)NCCc2ccc(C)cc2)cc1,–,–,–,–,–
CCCCc1nc2c(c3c1C[C@H](C)OC3)CN(C(=O)Cc1cccc(OC)c1)CC2,·,·,·,·,–[9.22 µM]
CC(=O)Oc1c(C)c(C)c2c(c1C)CC[C@@](C)(CCC[C@H](C)CCC[C@H](C)CCCC(C)C)O2,–,–,–,·,·
COc1ccc(S(=O)(=O)N(C)C)cc1NC(=O)CN1C(=O)NC2(CCCC2)C1=O,–,–,–,–,·
O=C1N/C(=C\c2ccc(O)cc2)C(=O)c2ccccc21,–,–,1.2µM,?,–
CCO[Si](CCCN)(OCC)OCC,·,·,·,·,–
CCOC(=O)C1CCN(c2nc(C)cc(C)c2C#N)CC1,–,–,–,–,–
Cc1cc(C)cc(OC(=O)c2cc(-c3ccc(Cl)cc3)on2)c1,·,·,–,·,·
CCCOc1cccc(C(=O)NC(=S)Nc2ccccc2)c1,?,?,8.5µM,?,13µM
SMILES,Rab9 prom act,NPC1 promoter act,FLuc modulator,ELG1 genotoxic,SMN2 splice up
O=C(/C=C/Nc1ccc(F)cc1)c1ccc(Br)cc1,1.4µM,2µM,2.1µM,?,13µM
COc1ccccc1-c1sc2cc3c(cc2c1C#CC1(O)CCCCC1)OCO3,–,–,–,–,·
COc1ccc(/C(N)=N/OC(=O)c2ccc(C)c([N+](=O)[O-])c2)cc1,–,–,19µM,?,–
CCN(CC(=O)NC(=O)NC1CCCC1)Cc1ccccc1,–,–,–,–,·
CCN(CC)S(=O)(=O)c1ccc2nc(NC(=O)c3cccnc3)sc2c1,·,·,19µM,·,·
O=C(Nc1ccc(-c2csc(Nc3cccc(C(F)(F)F)c3)n2)cc1)c1ccccc1,–,–,–,–,·
CC(=O)Nc1nc(-c2ccc3c(c2)CC(C)N3C(=O)C2CC2)c(C)s1 (configuration not stated),–,–,?,–,·
CC(C)COC(=O)c1ccc2c(c1O)C(=O)c1ccccc1C2=O,3.16µM,2µM,1.35µM,1.3µM,?
CCN(CC)S(=O)(=O)c1ccc(N2CCOCC2)c(NC(=O)c2ccc(F)cc2)c1,–,–,–,–,–
O=C(O)CCCc1nc(-c2ccc(Cl)cc2)no1,–,–,?,–,–
COc1ccc2nc(N(Cc3cccnc3)C(=O)COc3ccccc3)sc2c1,·,·,–,·,·
COC(=O)c1ccc(COc2ccc(/C=N/N3CCN(C)CC3)cc2)cc1,1.1µM,?,24µM,?,5.6µM
